proKLK7 act – proKLK7 zymogen activators, primary screen, biochemical, fluorescence intensity. Kallikrein-7 (Homo sapiens), P49862. purified proKLK7, EDANS-DABCYL substrate fluorescence; 100% is mature enzyme control, 0% vehicle. activation, % at 7 µM. 370,000 tested, 0.9% active;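 active means activation above the mean of all tested compounds plus 3 SD, computed per campaign excluding outliers beyond control limits, cut at about 13% in these data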
HIF activator – HIF pathway transcriptional activators, primary screen, cell-based, U2OS HRE-luciferase, luminescence. 300,000 tested, 0.32% active. U2OS HRE-luciferase reporter; normalized: DMSO 0%, desferrioxamine 100%. AID 1910, 2009. activation, % at 7.5 µM (by protocol);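 active means mean activation of at least 10% of the iron chelator positive control signal, with at least half of replicates also reaching 10%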
GC-B act – human GC-B receptor activators, primary screen, HEK293 GC-B cells, cGMP TR-FRET, EC30 CNP; Atrial natriuretic peptide receptor 2 (Homo sapiens), P20594; 0% at EC30 CNP, 100% saturating CNP; activation, % at 10 µM; 370,000 tested, 0.11% active; AID 1920062, 2024;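 active means activation at 10 µM reaching about 35% in either raw or pattern-adjusted values, limit read from the data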
Target sequence (P20594 whole entry, looked up): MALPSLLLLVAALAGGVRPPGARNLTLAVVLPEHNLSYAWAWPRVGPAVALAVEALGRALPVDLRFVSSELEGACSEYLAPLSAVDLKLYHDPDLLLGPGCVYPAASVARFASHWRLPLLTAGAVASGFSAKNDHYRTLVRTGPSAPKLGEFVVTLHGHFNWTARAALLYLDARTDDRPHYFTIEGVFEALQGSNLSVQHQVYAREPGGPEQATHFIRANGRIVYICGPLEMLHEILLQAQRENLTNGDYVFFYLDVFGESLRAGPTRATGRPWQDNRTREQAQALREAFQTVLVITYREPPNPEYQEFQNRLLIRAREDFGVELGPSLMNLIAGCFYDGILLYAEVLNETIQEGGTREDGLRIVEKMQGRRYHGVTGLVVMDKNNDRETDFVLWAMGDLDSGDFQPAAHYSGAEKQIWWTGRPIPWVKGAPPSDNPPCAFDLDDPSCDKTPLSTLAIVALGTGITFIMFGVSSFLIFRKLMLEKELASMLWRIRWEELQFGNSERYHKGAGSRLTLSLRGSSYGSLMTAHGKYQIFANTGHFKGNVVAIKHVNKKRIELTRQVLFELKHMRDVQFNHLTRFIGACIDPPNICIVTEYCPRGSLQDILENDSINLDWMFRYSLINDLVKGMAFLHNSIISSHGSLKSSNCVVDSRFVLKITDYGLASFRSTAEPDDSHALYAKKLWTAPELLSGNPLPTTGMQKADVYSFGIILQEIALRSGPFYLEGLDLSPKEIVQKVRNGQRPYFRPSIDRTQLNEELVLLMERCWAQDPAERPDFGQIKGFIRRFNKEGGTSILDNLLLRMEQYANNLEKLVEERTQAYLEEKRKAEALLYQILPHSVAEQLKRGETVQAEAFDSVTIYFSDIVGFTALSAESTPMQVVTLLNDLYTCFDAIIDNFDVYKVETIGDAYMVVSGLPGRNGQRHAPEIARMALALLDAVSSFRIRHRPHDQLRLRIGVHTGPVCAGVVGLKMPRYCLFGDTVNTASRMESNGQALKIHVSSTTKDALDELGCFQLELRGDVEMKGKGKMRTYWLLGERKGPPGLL
GC-A act – GC-A stimulated cGMP production enhancers – HEK293 GC-A cells, cGMP TR-FRET, EC30 ANP, primary screen; AID 1671463, 2021; activation, % at 10 µM; Atrial natriuretic peptide receptor 1 (Homo sapiens), P16066; 0% at EC30 ANP, 100% saturating ANP; 370,000 tested, 0.14% active; in the data active means activation above about 40%
Numbers stand for hits; n = inactive; x = no result shown. Compounds with a hit are over-represented: about 1.3% of the library has one in this group of screens.

SMILES	proKLK7 act	HIF activator	GC-B act	GC-A act
COc1cc2c(cc1OC)C(c1ccccc1)N(S(C)(=O)=O)CC2 (stereo not given)	n	28.5	n	n
CCCCCn1nnnc1C1(C)CCSCC(=O)N1Cc1ccco1 (stereo not given)	n	x	n	n
c1ccc(CSc2ncccn2)cc1	n	x	n	n
CCOC(=O)CC[C@@]1(C(=O)OCC)C[C@@H](CC(=O)NCc2cccc3ccccc23)C(=O)N2CCCC=C21	n	x	n	n
COC(=O)c1ccc2nc(-c3ccc(C)cc3)c(Cc3ccc(C)cc3)n2c1	n	x	50.2	n
CC(=O)N1CCN(C(=O)CN2C(=O)CC(C)(C)S(=O)(=O)c3ccccc32)CC1	n	x	n	n
O=C(CNC(=O)c1ccc(Cl)cc1)OC1CCOC1=O (stereo not given)	n	n	n	n
CC1C(=O)N(Cc2cn(CCC3OCCCO3)nn2)CCS(=O)(=O)N1Cc1ccc(-c2ccc(Cl)cc2)cc1 (stereo not given)	n	x	n	50
Nc1ncc(-c2ccccc2)c(-c2ccc(O)cc2O)n1	n	n	n	46
CCOC(=O)c1sc(=S)n(-c2ccccc2)c1N	n	n	n	n
O=C(c1ccccc1)C1CCN(c2ncnc3sccc23)CC1	x	x	n	n
Cc1c(C)c2c(OCC(=O)NC3CC3)cc3c(c2oc1=O)CCC(C)(C)O3	n	n	n	n
Cc1c(C)c2ccc(O[C@@H]3O[C@H](CO)[C@H](O)[C@H](O)[C@H]3O)cc2oc1=O	n	n	n	n
CCOc1ccc(S(N)(=O)=O)cc1-c1nc2c(C(C)(C)C)nn(C)c2c(=O)[nH]1	n	n	61	52
CC(C)Cc1nc(N2CCN(C(=O)c3ccco3)CC2)c(C#N)c2c1CCCC2	n	n	119	n
COC(=O)[C@]12C[C@H](CC(=O)N3CCC(c4ccccc4)CC3)C(=O)N(Cc3ccco3)C1=C[C@H](C(C)(C)C)O[C@@H]2C	n	x	n	n
C=CCNC(=O)CN(C(=O)Cc1ccc(Cl)cc1)c1cccc(Br)c1	n	x	n	n
Cc1ccc(CNC(=O)NC2CCCCC2)cc1	n	18	n	n
O=C(N/N=C/c1ccccc1O)c1cc(=O)[nH]c2ccccc12	x	11	x	x
CC(=O)N(c1ccccc1)c1nc(/C=C/C(=O)O)cs1	n	n	n	n
CCn1c(N2CCC(Cc3ccccc3)CC2)nc2c1c(=O)[nH]c(=O)n2C	n	17	n	n
Cc1[nH]nc(-c2ccc(O)c(C)c2O)c1Oc1ccccc1	n	n	n	79.0
Cc1noc(C)c1NC(=O)Nc1ccc2c(c1)C(=O)N(C)[C@H]1CC[C@H](CC(=O)NCc3ccc(Cl)cc3)O[C@@H]1CO2	n	x	n	n
O=C(Cn1ncc2c3ccccc3n(Cc3ccccc3F)c2c1=O)N1CCN(c2ccccn2)CC1	n	n	41	n
C=CCNS(=O)(=O)c1cccc2cc(C(=O)O)c(O)cc12	27	n	n	n
SMILES	proKLK7 act	HIF activator	GC-B act	GC-A act
COc1ccc(Cc2nnc(SCC(=O)NC3CCCCC3)n2C)cc1	n	70	n	n
O=C(Nc1nc(NC(=O)c2ccco2)n(-c2ccccc2)n1)c1ccccc1	n	12	n	n
O=C(Nc1nc(-c2ccccn2)cs1)c1ccccc1-n1cnnn1	n	52	n	n
c1ccc(CSC2=NNC(c3ccccn3)S2)cc1 (stereo not given)	n	14	n	n
Cc1cc(NC(c2ccc(Cl)cc2)c2ccc3cccnc3c2O)no1 (stereo not given)	n	169	n	n
COc1cc(-c2nc(C(=O)NCC3CCCO3)cc3c2[nH]c2ccccc23)cc(OC)c1OC (stereo not given)	n	n	58.5	53.5
COc1cccc(C(C[N+](=O)[O-])c2c(C)[nH]n(-c3ccccc3)c2=O)c1 (stereo not given)	n	55.1	n	n
CCCC(=O)N1CCN(c2nc3ccccc3s2)CC1	n	n	n	n
CCOC(=O)c1sc(=S)n(-c2ccccc2)c1C	n	19	n	n
COc1ccc(OC)c(S(=O)(=O)ON2C(=O)c3ccccc3C2=O)c1	n	n	44	44
COc1ccc(NC(=S)N(CCCN2CCOCC2)Cc2cn(C)c3ccccc23)cc1OC	n	n	n	n
COc1cc2c(cc1OC)C(C)N(S(=O)(=O)c1ccc(Cl)nc1)CC2 (stereo not given)	n	15.5	n	n
Cc1cc(C)nc(N/N=C/C2=C(O)CC(c3ccc(F)cc3)CC2=O)n1 (stereo not given)	n	22	n	n
CCc1ccc(OCC(=O)Nc2ccncc2)c(Br)c1	n	13	n	n
O=C(Nc1c(-c2ccc(C(F)(F)F)cc2)nc2ncccn12)c1ccc(F)cc1	n	x	n	n
CC(C)[C@H](NC(=O)c1ccccc1Cl)C(=O)Nc1nc(-c2ccccn2)cs1	n	20	n	n
CCN(CC)CCC(=O)Nc1cccc2c1C(=O)c1ccccc1C2=O	n	26	n	n
Clc1ccc([C@H]2OC[C@@]3(CNCc4ccc5c(c4)OCO5)CS[C@H](c4ccc(Cl)cc4)N23)cc1	x	x	n	n
Cn1c(=O)c2cc(NC(=O)NCc3ccc(F)cc3)ccc2n1C/C=C/c1ccccc1	n	x	n	n
CN(C)S(=O)(=O)c1cccc(NC(=S)N/N=C/c2cc(Br)ccc2O)c1	n	47	n	n
O=C(CSc1nnc(-c2cccs2)o1)c1ccc2c(c1)OCO2	n	x	n	n
CC(C)CC(CCOCCO)NC(=O)OCc1ccccc1[N+](=O)[O-] (stereo not given)	x	x	n	n
CC(=O)Nc1ccc(C(=O)Nc2nc(-c3ccccn3)cs2)cc1	n	n	n	n
COC(=O)[C@H](CCSC)NC(=O)c1cccnc1SC	n	633	n	n
O=S1(=O)c2c(cccc2N2CCSCC2)Oc2ccccc2CN1Cc1cn(Cc2cccc(F)c2)nn1	n	x	n	n
SMILES	proKLK7 act	HIF activator	GC-B act	GC-A act
CCn1cnc2c1c(=O)n(Cc1cccc([N+](=O)[O-])c1)c(=O)n2Cc1ccccc1	n	n	40.9	n
C[C@H]1[C@@H](NC(=O)C2CCCCC2)CC[C@@]23CCCN2C(=O)CCC[C@@H]13	x	x	n	n
Cc1oc(-c2ccc(Cl)cc2)nc1CS(=O)CC(=O)NCCN1CCCCCC1 (stereo not given)	n	109	n	n
CN=C1S/C(=C/c2cc(C)n(-c3cc(C)ccc3OC)c2C)C(=O)N1C	x	x	n	n
CC(C)NC(=S)NN=C1c2ccccc2-c2ccccc21	n	26	n	n
Cc1cc(C)c2nc(NNC(=O)c3ccc(S(=O)(=O)N4CC(C)CC(C)C4)cc3)sc2c1 (stereo not given)	n	n	n	n
CCn1cnc2c1c(=O)n(Cc1csc(-c3ccccc3)n1)c(=O)n2Cc1ccccc1	n	n	50.7	n
O=C(NCCCN1CCOCC1)c1cc(-c2ccccc2)on1	n	28	n	n
Cc1cc(Br)ccc1OCCCN1CCC(C(O)(c2ccccc2)c2ccccc2)CC1	n	x	n	n
CCN1CCSc2ccc(C(=O)NCc3ccccc3Br)cc21	n	n	n	n
S=C(Nc1ccc2cn[nH]c2c1)Nc1ccccc1Cl	n	11	n	n

Screens from PubChem.
